# Compound activity (PubChem)
# CHRM1 antagonist: blocks human M1 muscarinic receptor; P11229; CHO-K1 hM1, Fluo-8 calcium fluorescence, ACh EC80 antagonist; inhibition, % at 3 µM; hit rate 1.3% among 360,000;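 active means percent inhibition above its own plate's cutoff, namely the mean of that plate's compound wells plus 3 SD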;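 further: peak over basal fluorescence ratio during 140 s after agonist addition; 0% = ACh EC80 plus DMSO and 100% = DMSO alone without agonist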
# Target sequence (P11229 whole entry, looked up): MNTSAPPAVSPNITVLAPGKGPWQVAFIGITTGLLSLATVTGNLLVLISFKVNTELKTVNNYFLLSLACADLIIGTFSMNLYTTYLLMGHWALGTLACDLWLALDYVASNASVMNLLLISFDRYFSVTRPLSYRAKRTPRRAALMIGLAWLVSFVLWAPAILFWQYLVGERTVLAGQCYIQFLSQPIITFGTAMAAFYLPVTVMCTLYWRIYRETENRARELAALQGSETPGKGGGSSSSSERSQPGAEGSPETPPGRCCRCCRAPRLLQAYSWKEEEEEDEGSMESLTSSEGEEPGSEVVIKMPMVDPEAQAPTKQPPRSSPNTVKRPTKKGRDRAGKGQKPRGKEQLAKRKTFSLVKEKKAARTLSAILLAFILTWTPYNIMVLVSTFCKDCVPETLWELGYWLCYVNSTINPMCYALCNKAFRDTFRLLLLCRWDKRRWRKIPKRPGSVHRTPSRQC
# CHO-K1 Ca antag: nonselective inhibitor or artifact in parental CHO-K1 cells; inhibition, % at 3 µM; ATP-induced calcium, Fluo-8 fluorescence; hit rate 0.6% among 360,000; AID 602250;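 active means inhibition above a per-plate cutoff, the plate's mean sample inhibition plus 3 SD, cut at about 24% in these data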;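 further: 0% = DMSO plus EC80 ATP and 100% = DMSO alone without ATP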
# CHO-K1 Ca PAM: nonselective activator or artifact in parental CHO-K1 calcium assay | hit rate 0.02% among 360,000 | activation, % at 3 µM | AID 602247 | ATP EC20, Fluo-8 calcium fluorescence; 0% at ATP EC20, 100% at ATP max;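 active means activation above the run cutoff, the mean activation of all test compounds plus 3 SD, cut at about 40% in these data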;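 further: peak over basal fluorescence ratio in a 140 s read after ATP addition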
# M1 PAM: human CHRM1 positive allosteric modulation | P11229 | CHO-K1 hM1, Fluo-8 calcium fluorescence, ACh EC20; 0% = ACh EC20, 100% = maximal ACh | activation, % at 3 µM | hit rate 0.088% among 360,000 | AID 588819; in the data active means activation above about 19%, passing the limit was not always enough
# CHO-K1 Ca ag: nonselective activator or artifact in parental CHO-K1 cells; Fluo-8 calcium fluorescence; scaled to maximal ATP response, vehicle zero; activation, % at 3 µM; hit rate 0.48% among 360,000; in the data active means activation above about 15%;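 further: untransfected CHO-K1 host cells lacking M1 receptor as counterscreen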
# CHRM1 agonist: agonists of human M1 muscarinic receptor; CHO-K1 hM1, Fluo-8 calcium fluorescence, agonist mode; 0% DMSO, 100% acetylcholine EC100; activation, % at 3 µM; P11229; hit rate 0.33% among 360,000;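 active means activation above the run's mean compound activation plus 3 SD, cut at about 16% in these data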;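 further: peak over basal fluorescence ratio within a 140 s kinetic read after compound addition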
# * marks the source's active call; other numbers are inactive results. Only some compounds are listed: those with a hit (about 2.4% of all), similar ones and a draw of the others.
SMILES,CHRM1 antagonist,CHO-K1 Ca antag,CHO-K1 Ca PAM,M1 PAM,CHO-K1 Ca ag,CHRM1 agonist
Cc1nn(C)c(C(=O)Nc2cccc(Nc3ccccc3)c2)c1[N+](=O)[O-],26*,19,-12,-6,1,-1
Cc1nn(CC(=O)NCC(C)c2ccccc2)c(=O)c2cc(-c3ccccc3)nn12 (stereo not drawn),5,17,6,3,0,-1
N#Cc1cc([N+](=O)[O-])ccc1N1CCN(c2ccccc2O)CC1,9,-9,-8,-5,13,-4
COc1cc2c(cc1OC)CN(C(=O)Cc1c(F)cccc1Cl)CC2,-2,-8,-13,12,1,1
Cc1ccc(/C=C2\SC(=S)N(NS(=O)(=O)c3ccc(C)cc3)C2=O)cc1,-10,6,13,3,3,-4
CCC(=O)N1CCN(c2ccc(NC(=O)c3cc4ccccc4o3)cc2Cl)CC1,18*,23,-9,-20,10,2
O=C(CSc1nc(=O)n(CCCN2CCOCC2)c2c1CCCC2)Nc1cccc(F)c1,30*,5,-15,-14,3,-8
Cc1cc2cc(CNC(=O)c3cccc([N+](=O)[O-])c3)ccc2n1C,-6,15,5,3,0,-7
CCCCCN(C(=O)CCC(=O)OCC(=O)c1ccc(CCC)cc1)c1c(N)n(CCCC)c(=O)[nH]c1=O,-18,0,1,10,0,-2
C[N+](C)(C)CCOC(=O)C1(c2ccccc2)CCCC1,99*,-12,16,-22,1,-5
OC(CCN1CCOCC1)(c1ccc(Cl)cc1)C1CCCCC1 (stereo not drawn),82*,0,7,-26,0,-8
CCCCNc1c2c3c(cccc3n(C)c1=O)C(=O)c1ccccc1-2,75*,69*,-4,-23,123*,141*
CN(C)CCOC(=O)C1(c2ccccc2)CCOCC1,23*,-5,10,-24,0,-6
Cc1ccc(C(=O)Nn2c(N)c(S(=O)(=O)c3ccc(C)cc3)c3nc4ccccc4nc32)cc1,20*,4,2,0,0,5
O=C(COC(=O)c1cc([N+](=O)[O-])ccc1NCCO)Nc1ccc2c(c1)OCO2,-3,1,7,5,2,-3
O=C(NCC(c1ccco1)N1CCCC1)c1ccc(S(=O)(=O)Nc2ccc(F)cc2)cc1 (stereo not drawn),50*,-4,3,-25,6,-1
CCc1ccc(OC2(C)CCN(Cc3ccc4c(c3)OCCO4)C2)cc1 (stereo not drawn),8,-26,26,-11,2,-7
COc1cccc(NS(=O)(=O)c2ccc3c(c2)CCN3C(C)=O)c1,20,8,-18,-14,14,-6
Cc1ccccc1C(=O)NC1CC2CCCC(C1)N2Cc1ccc(Cl)cc1 (stereo not drawn),54*,-6,17,-26,1,-10
COc1ccc(NC(=O)CN2CCC(C(=O)c3ccc(F)cc3)CC2)c(OC)c1,2,-11,-9,-1,37*,-2
COc1ccccc1CNc1nc(NCc2ccccc2OC)c2sccc2n1,31*,1,12,-18,3,-2
Cc1cnc(C(=O)Nc2ccc(C)c(S(=O)(=O)N3CCCCCC3)c2)cn1,-5,2,5,2,0,-5
CCCN1C2CCCC1CC(NC(=S)Nc1ccc(OC)cc1)C2 (stereo not drawn),-4,-17,24,3,1,-6
O=C(NCc1ccco1)c1cccc(-c2ccc3nccn3c2)c1,-11,-7,16,3,1,-8
